Mito fusion act = qHTS Assay for Small Molecule Inhibitors of Mitochondrial Division or Activators of Mitochondrial Fusion; S. cerevisiae fusion-defective mutant growth rescue, CellTiterGlo 48 h; Potency, µM (titrated, usually from 46.1 µM), hits mostly activators; 0.23% of 320,000 active; note: nearly all actives have a fitted effect of over 45% in size
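Read-out: ATP-based luminescence (CellTiterGlo, 10 min ambient) reporting growth of fusion-defective ts yeast after 48 hours at 37C on glycerol/ethanol YPEG medium in the presence of compound.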
BRCA1 expr up = qHTS Assay to Identify Small Molecule Activators of BRCA1 Expression; MCF7-BRCA1-FFLuc reporter, luminescence, 48 h; response scale: scaled: vehicle 0%, 10 µM genistein 100%; Potency, µM (highest dose often 46.1 µM), most hits filed as activators; 1.1% of 380,000 active; AID 624202, 2012; note: nearly all actives have a fitted effect of over 80% in size
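48 h compound treatment of MCF7-BRCA1-FFLuc cells (phenol-red free MEM, 37 °C), then 15 min with luciferase substrate and luminescence imaging.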
GLP1R cytotox = qHTS of GLP-1 Receptor Inverse Agonists: Cytotox Screen. HEK293 cAMP-luciferase reporter cells, luminescence, 24 h. Potency, µM (top dose mostly 38.3 µM), usual class: inhibitors. 0.13% of 410,000 active;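 note: loss of luciferase light is scored as toxicity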
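To flag toxic compounds, the library was rerun on cells for 24 hr at 37 deg C and 5% CO2. Viability-linked luminescence was captured 12 min after adding luciferase detection reagent.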
GLP-1R agonist = qHTS of GLP-1 Receptor Agonists; HEK293 GLP-1R CRE-luciferase, luminescence, 4-6 h; cells express a hypersensitive GLP-1R form; Glucagon-like peptide 1 receptor (Homo sapiens), P43220; 0.007% of 380,000 active; Potency, µM (titrated, usually from 45.6 µM), usual class: activators
Target sequence (P43220 whole entry, looked up): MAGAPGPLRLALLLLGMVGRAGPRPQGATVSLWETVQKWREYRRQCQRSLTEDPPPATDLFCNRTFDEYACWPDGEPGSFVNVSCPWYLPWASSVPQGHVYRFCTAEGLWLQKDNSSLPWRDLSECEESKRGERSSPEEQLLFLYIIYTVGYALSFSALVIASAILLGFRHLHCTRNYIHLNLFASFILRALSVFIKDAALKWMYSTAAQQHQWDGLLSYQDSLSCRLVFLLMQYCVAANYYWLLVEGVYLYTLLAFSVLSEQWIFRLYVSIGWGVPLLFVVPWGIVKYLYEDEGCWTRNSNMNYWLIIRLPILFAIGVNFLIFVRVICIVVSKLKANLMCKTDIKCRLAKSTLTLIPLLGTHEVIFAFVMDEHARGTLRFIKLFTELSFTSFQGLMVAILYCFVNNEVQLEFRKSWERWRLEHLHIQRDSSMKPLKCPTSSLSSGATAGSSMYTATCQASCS
GLP-1R inv ag = qHTS of GLP-1 Receptor Inverse Agonists (Inhibition Mode); Glucagon-like peptide 1 receptor (Homo sapiens), P43220; HEK293 GLP-1R CRE-luciferase, luminescence, 24 h; GLP-1R form is constitutively active; Potency, µM (doses to about 38.3 µM), actives largely listed as inhibitors; 1.6% of 410,000 active; note: nearly all actives have a fitted effect of over 55% in size
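Assay principle: reduced luminescence from a cAMP-responsive reporter in HEK293 cells co-expressing a constitutively active GLP-1R. Conditions: 24 hr compound incubation, 37 deg C, 5% CO2.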
Of the large screens only hits and unclear results are named; the others gave an inactive call; ! = a repeat was not active. Hits are enriched below; roughly 2.8% of the tested compounds scored in any of these assays. Calls come from the whole dose curve; as a rule, active = well fitted curve in the direction sought with a large enough effect; inconclusive = small, poorly fitted or top-dose-only effect, or another doubt; inactive = no such curve, though single readings can be large; an effect the other way counts as inactive or inconclusive.

Cc1ccnc2c1ccc1cccnc12	GLP1R cytotox 1.6µM, GLP-1R inv ag inconclusive
COc1ccc(-c2c(C)nn(-c3ccccc3)c2N)cc1	BRCA1 expr up 11.2µM
Cc1nnc(SCC(=O)NC2CC2)n1-c1ccccc1	none
Cc1cc(NC(=O)CSc2nc3ccsc3c(=O)n2Cc2ccccn2)n[nH]1	BRCA1 expr up 5.6µM
Cn1c(Cl)c(C(=O)Nc2ccc(Cl)cc2)c2ccccc21	none
CC1(C(=O)NCc2cccc(C(F)(F)F)c2)CCN1C1Cc2ccccc2C1 (configuration not stated)	GLP-1R inv ag 13µM (no result: Mito fusion act)
CCOC(=O)CN(C(=O)COC(=O)C1(c2ccccc2)CC1)c1ccc(F)cc1	GLP-1R inv ag inconclusive
COc1ccc(N2CCN(c3ncnc4onc(-c5ccc(F)cc5)c34)CC2)cc1	none (no result: Mito fusion act, BRCA1 expr up, GLP-1R agonist)
CN1C(C(=O)Nc2ccccn2)=C(O)c2ccccc2S1(=O)=O	Mito fusion act 16µM!
CCOc1ccc(/C=C/C2=CC(C)(C)NC(=S)N2)cc1	GLP1R cytotox 5.62µM, GLP-1R inv ag inconclusive
O=C(N/N=C\c1ccc(F)cc1)c1ccc(F)cc1	BRCA1 expr up 11µM
Cc1cc2oc(=O)c(CC(=O)NCCc3ccccc3)c(C)c2c2occ(C(C)(C)C)c12	GLP-1R inv ag 10µM (no result: Mito fusion act, BRCA1 expr up, GLP-1R agonist)
O=C(CCn1c(=S)[nH]c2ccccc2c1=O)N1CCOCC1	none
C=CCN(CC=C)C(=O)C1CCC(C(=O)N(CC=C)CC=C)CC1 (configuration not stated)	none
O=C(CCNC(=O)c1ccccc1Cl)Nc1nc2ccccc2s1	BRCA1 expr up 11.2µM
O=C(CN1CCCC1)Nc1ccc(Cl)cc1C(F)(F)F	none
COc1ccc(OCC(O)CN2CCN(c3ccccc3)CC2)cc1 (configuration not stated)	none
CCOC(=O)NC(=O)/C(C#N)=C\Nc1ccc(Cl)cc1Cl	BRCA1 expr up 13µM
CCCC12CN3CC(CCC)(CN(C1)C3c1ccc(OC(C)C)cc1)C2=O (configuration not stated)	none (no result: Mito fusion act, BRCA1 expr up, GLP-1R agonist)
CC(=O)c1ccc(NC(=O)Cn2cc(S(=O)(=O)Cc3cccc(Cl)c3)c3ccccc32)cc1	GLP1R cytotox inconclusive, GLP-1R inv ag 10µM (no result: Mito fusion act, BRCA1 expr up, GLP-1R agonist)
CC(=O)N1/C(=C/c2ccc(N(C)C)cc2)C(=O)c2ccccc21	GLP1R cytotox inconclusive, GLP-1R inv ag 10µM
CCCc1cnc2c(c1SCC(=O)Nc1ccc(C)c(Cl)c1)c(=O)n(C)c(=O)n2C	none (no result: Mito fusion act, BRCA1 expr up, GLP-1R agonist)
CCN(CCNC(=O)C1CCN(Cc2nc(-c3ccc(Cl)cc3)oc2C)CC1)c1ccccc1	GLP1R cytotox inconclusive, GLP-1R inv ag 2.5µM
CCOC(=O)/C=C/c1ccc2oc3ccccc3c(=O)c2c1	none
CC(=O)N1CCN(c2ccc(NC(=O)c3cc4ccccc4o3)cc2)CC1	none
N#CCSc1nnc(-c2ccc3c(c2)OCO3)o1	none
O=C(c1ccc2nc(N3CCCCC3)sc2c1)N1CCN(Cc2ccc3c(c2)OCO3)CC1	GLP-1R inv ag 10µM
CCOc1ccc(NC(=O)CN2CCCC2c2cccs2)cc1S(=O)(=O)N1CCCCC1 (configuration not stated)	GLP1R cytotox inconclusive, GLP-1R inv ag inconclusive
Cn1cc(CCCC(=O)NCc2ccccc2)c2ccccc21	GLP-1R inv ag inconclusive
Cc1ccc(CN2CCN(Cc3c(C)nn(C(C)C)c3C)CC2CCO)o1 (configuration not stated)	none
Cc1ccc(S(=O)(=O)c2ccc([N+](=O)[O-])o2)cc1	GLP1R cytotox 5.6µM, GLP-1R inv ag inconclusive (no result: Mito fusion act)
O=C(CSc1cccc[n+]1[O-])Nc1cc([N+](=O)[O-])ccc1Cl	none
NC(=O)c1nsc(C(=O)N(Cc2ccc(F)cc2)C(C(=O)NC2CCCC2)c2ccco2)c1N (configuration not stated)	none
CC(=O)c1ccc(S(=O)(=O)Nc2ccc(-n3cnnn3)cc2)cc1	none
C=C(C)Cn1c(N2CC(C)CC(C)C2)nc2c1c(=O)[nH]c(=O)n2C (configuration not stated)	Mito fusion act 25µM

Screens (PubChem BioAssay)
